Test results as given in ChEMBL document CHEMBL4513216, “Probing the Open Global Health Chemical Diversity Library for Multistage-Active Starting Points for Next-Generation Antimalarials” (ACS Infect Dis, 2020).
Among all 69,000 compounds or so, about 8,600 (12%) showed an effect of 50% or more. This is one part of a sample in which strong results are shown more often than they occur.

test system: Plasmodium berghei; test: Screen against P. berghei liver stage (PbLuc), transformed with Luciferase, at 10uM; assay type: functional, HepG2; details: tested at 10 uM

**Q.** How did the INHIBITION turn out when `O=C(NC1CCCc2c1[nH]c1ccc(F)cc21)c1n[nH]c2c1CCC2` (configuration not stated) was run?
**A.** Its INHIBITION is 61.2%.

**Q.** How did the INHIBITION turn out when `Cc1ccc(C(=O)NC2CCN(S(C)(=O)=O)CC2)c(=O)[nH]1` was run?
**A.** The INHIBITION was 47.7%.

**Q.** With `Cc1cnn(CC2CCCN2Cc2nc(C)c3ccccc3n2)c1` (configuration not stated) as the molecule, how does the INHIBITION read?
**A.** Its INHIBITION is 53%.

**Q.** Which INHIBITION does the source give for `CN(C)CCNC(=O)c1ccn(-c2ccc3ccccn23)n1` here?
**A.** The INHIBITION was 13.6%.

**Q.** `CCC(C)N1Cc2c(C(=O)N3CCOCC3)nn(C)c2C1` (configuration not stated) was tested. Which INHIBITION did it give?
**A.** Its INHIBITION is 19.5%.

**Q.** With `Cc1cccc(CN2CCN(c3ncnc4[nH]ccc34)CC2CCO)n1` (configuration not stated) as the molecule, how does the INHIBITION read?
**A.** The INHIBITION was 58.1%.

**Q.** How did the INHIBITION turn out when `Cc1ccc(C(=O)NC2CCN(C)CC2)cc1N(C)S(C)(=O)=O` was run?
**A.** Its INHIBITION is 34.2%.

**Q.** How did the INHIBITION turn out when `CCOc1ccccc1C(C(=O)O)N(C)Cc1nc(C)c[nH]1` (configuration not stated) was run?
**A.** The INHIBITION was 21.1%.

**Q.** `Cc1cc(C(F)(F)F)nc(CNC(=O)C2CCCCCN2C)n1` (configuration not stated) was tested. Which INHIBITION did it give?
**A.** Its INHIBITION is 54.5%.

**Q.** With `CC1(C(=O)N2CCOCC2)CN(C2CCCCC2)CCO1` (configuration not stated) as the molecule, how does the INHIBITION read?
**A.** The INHIBITION was 56.8%.

**Q.** How did the INHIBITION turn out when `Cc1ccc(=O)n(Cc2csc(N(C)C3CC3)n2)n1` was run?
**A.** Its INHIBITION is -40.6%.

**Q.** For `COCCN1C[C@@H](C)[C@@]2(COCCN(C(=O)c3cccs3)C2)C1`, which INHIBITION is on record?
**A.** Its INHIBITION is 20.1%.

**Q.** How did the INHIBITION turn out when `CCOc1ncccc1Cn1cc2[nH]cccc-2c1=O` was run?
**A.** Its INHIBITION is 18%.

**Q.** With `COCCN(C)C(=O)Nc1ccc2c(ccn2CC(=O)N(C)C)c1` as the molecule, how does the INHIBITION read?
**A.** The INHIBITION was 19.73%.

**Q.** With `CN(CC1CCOC1)S(=O)(=O)c1cccc(C(=O)N2CCOCC2)c1` (configuration not stated) as the molecule, how does the INHIBITION read?
**A.** The INHIBITION was 1.19%.

**Q.** With `C[C@@H]1CC[C@@H](C)N1C(=O)c1cc(COc2ccccc2)[nH]n1` as the molecule, how does the INHIBITION read?
**A.** The INHIBITION was 36.7%.

**Q.** Which INHIBITION does the source give for `CCC1=NN2C(=N)C(=Cc3cccn3-c3ccc(Cl)cc3)C(=O)N=C2S1` here?
**A.** The INHIBITION was 76.7%.

**Q.** `O=C1Nc2ccccc2/C1=C1\CCCN1` was tested. Which INHIBITION did it give?
**A.** The INHIBITION was 43.4%.

**Q.** Which INHIBITION does the source give for `CC(C)NC(=O)CN1CCN(CC2CCOc3ccccc3C2)CC1` (configuration not stated) here?
**A.** Its INHIBITION is -19.8%.

**Q.** With `COc1ccccc1C(C)(C)NC(=O)NC1CCC(O)CC1` (configuration not stated) as the molecule, how does the INHIBITION read?
**A.** Its INHIBITION is -30.3%.

**Q.** For `Cc1ccc(S(=O)(=O)N(C)CC(C)O)c(F)c1` (configuration not stated), which INHIBITION is on record?
**A.** Its INHIBITION is 6.99%.

**Q.** `O=S(=O)(c1ccc(F)cc1)n1cc(Cl)cn1` was tested. Which INHIBITION did it give?
**A.** The INHIBITION was 51%.

**Q.** Which INHIBITION does the source give for `C[C@H]1C[C@@H]2CCN(C(=O)c3ccccn3)C[C@H]2O1` here?
**A.** Its INHIBITION is -0.813%.

**Q.** `CCc1nc(C2CCCN(C(=O)NC(C)C)C2)no1` (configuration not stated) was tested. Which INHIBITION did it give?
**A.** Its INHIBITION is 13.6%.

**Q.** Which INHIBITION does the source give for `CC(C)COCc1cncc2c1CCN(C(=O)c1cscn1)C2` here?
**A.** The INHIBITION was 18.6%.

**Q.** With `CS(=O)(=O)NC[C@H]1Cn2c(-c3ccccc3)cnc2CO1` as the molecule, how does the INHIBITION read?
**A.** The INHIBITION was 25.3%.

**Q.** Which INHIBITION does the source give for `Cc1n[nH]c(C)c1NC(=O)NCc1cc[nH]n1` here?
**A.** The INHIBITION was 36%.

**Q.** With `CC(C)N(Cc1cccnc1)C(=O)CSc1ccc(C#N)cc1` as the molecule, how does the INHIBITION read?
**A.** Its INHIBITION is 2.82%.

**Q.** Which INHIBITION does the source give for `Cn1cc(N2CC3(CCN(CC4CCOCC4)CC3)OCC2=O)cn1` here?
**A.** The INHIBITION was -24.5%.

**Q.** With `CN1CCCC1c1cncc(C(=O)NCC2CC2)n1` (configuration not stated) as the molecule, how does the INHIBITION read?
**A.** The INHIBITION was -80%.

**Q.** With `COCC1CC2(CCN(S(=O)(=O)C3CC3)CC2)CN1c1ncccn1` (configuration not stated) as the molecule, how does the INHIBITION read?
**A.** The INHIBITION was 19.5%.

**Q.** For `CCOCCSc1nnc(Cc2ccccc2F)o1`, which INHIBITION is on record?
**A.** The INHIBITION was -19%.

**Q.** With `Cc1nn(C)c2nc(N(Cc3ccccc3)CC3CCCO3)sc12` (configuration not stated) as the molecule, how does the INHIBITION read?
**A.** The INHIBITION was 32.8%.

**Q.** For `Cc1nc(N2CCN(S(C)(=O)=O)CC2)cc(-n2cnc(C)c2C)n1`, which INHIBITION is on record?
**A.** The INHIBITION was 23.9%.

**Q.** For `O=C(c1ccc(Cn2cnnn2)cc1)N1CC[C@H](CO)[C@H](O)C1`, which INHIBITION is on record?
**A.** Its INHIBITION is 22.5%.

**Q.** For `CC(=O)N1CCN(C2CCc3ccccc32)CC1` (configuration not stated), which INHIBITION is on record?
**A.** The INHIBITION was 64.7%.

**Q.** With `Cc1cc(C(F)(F)F)nc(C2COCCN2S(C)(=O)=O)n1` (configuration not stated) as the molecule, how does the INHIBITION read?
**A.** The INHIBITION was 33.65%.

**Q.** How did the INHIBITION turn out when `CC(C)C(=O)NCc1cccc(N2CCCCC2=O)c1` was run?
**A.** The INHIBITION was 19.4%.

**Q.** For `CN(C)C(=O)N1CCN(C(=O)c2ccc(Cl)cc2)CC2(CNC(=O)C2)C1` (configuration not stated), which INHIBITION is on record?
**A.** The INHIBITION was 21.7%.

**Q.** For `COc1ccc2c(c1)OCC(CNC(=O)c1ccc3[nH]nnc3c1)C2` (configuration not stated), which INHIBITION is on record?
**A.** The INHIBITION was 4.52%.

**Q.** How did the INHIBITION turn out when `Cc1ccc(CCC(=O)N2CCC(Nc3cccnn3)CC2)cc1` was run?
**A.** The INHIBITION was 52.5%.

**Q.** `Cc1ccc(CC(=O)N2CCCC(c3n[nH]c4nccnc34)C2)cc1` (configuration not stated) was tested. Which INHIBITION did it give?
**A.** Its INHIBITION is 44.8%.

**Q.** `N#Cc1cc(NC(=O)c2ccccc2)ccc1N1CCC(O)CC1` was tested. Which INHIBITION did it give?
**A.** Its INHIBITION is -4.86%.

**Q.** With `COCc1ccc(CN2CCC(O)(Cn3ccc4ncccc43)CC2)o1` as the molecule, how does the INHIBITION read?
**A.** The INHIBITION was 38.7%.

**Q.** Which INHIBITION does the source give for `CCCn1nc2c(cc1=O)CN(Cc1nc(-c3ccoc3)no1)CC2` here?
**A.** The INHIBITION was 61.1%.

**Q.** Which INHIBITION does the source give for `Cc1ccc(C(=O)NC2CCCN(C)C2)c(=O)[nH]1` (configuration not stated) here?
**A.** The INHIBITION was 8.51%.

**Q.** Which INHIBITION does the source give for `Cc1nc2sccn2c1CNC1(c2ccccc2F)CCCC1` here?
**A.** Its INHIBITION is 52.4%.

**Q.** How did the INHIBITION turn out when `CC(C)OCC(=O)N1CCC(c2ncncc2-c2ccnc(N)c2)C1` (configuration not stated) was run?
**A.** Its INHIBITION is 8.12%.

**Q.** `C[C@@H](CO)Nc1cc(-c2cn[nH]c2)ncn1` was tested. Which INHIBITION did it give?
**A.** The INHIBITION was 20.4%.

**Q.** Which INHIBITION does the source give for `NC(=O)NC(=O)CCSCc1coc(-c2ccc(F)cc2)n1` here?
**A.** The INHIBITION was 67.8%.

**Q.** Which INHIBITION does the source give for `O=C(Cc1ccsc1)NCC1OCCc2cn(CC3CC3)nc21` (configuration not stated) here?
**A.** The INHIBITION was -46.6%.

**Q.** `Cc1nn(Cc2ccccc2)c(C)c1CNC1CCc2ncnn2C1` (configuration not stated) was tested. Which INHIBITION did it give?
**A.** Its INHIBITION is -10.1%.

**Q.** Which INHIBITION does the source give for `CCC(CN1CCCCC1)NC(=O)C1(c2ccc(F)cc2)CC1` (configuration not stated) here?
**A.** Its INHIBITION is 48.2%.

**Q.** With `Cc1cc(C(=O)NCc2ccnc(N3CCN(C)CC3)c2)sc1C` as the molecule, how does the INHIBITION read?
**A.** Its INHIBITION is 36.45%.

**Q.** `Cc1ncc2c(n1)CN(CCOCC(F)(F)F)CC2` was tested. Which INHIBITION did it give?
**A.** Its INHIBITION is 26.6%.

**Q.** For `CC(=O)c1c(F)cccc1N1CCC(C(N)=O)CC1`, which INHIBITION is on record?
**A.** Its INHIBITION is -13.1%.

**Q.** With `CCCOCC(=O)N1CCc2c(cccc2S(=O)(=O)N2CCOCC2)C1` as the molecule, how does the INHIBITION read?
**A.** Its INHIBITION is 26.7%.

**Q.** Which INHIBITION does the source give for `Cc1ccc(C(=O)NCCCN(C(C)C)S(C)(=O)=O)c(=O)[nH]1` here?
**A.** Its INHIBITION is -8.97%.

**Q.** `O=S(=O)(C1CC1)N1CCc2c(CN3CCOCC3)cncc2C1` was tested. Which INHIBITION did it give?
**A.** Its INHIBITION is 12.6%.

**Q.** How did the INHIBITION turn out when `O=C(COc1ccc(Cl)cc1)N1CCN(c2cnccn2)CC1` was run?
**A.** Its INHIBITION is -126%.

**Q.** `O=C(CCN1CCN(c2ccc3nncn3n2)CC1)N1CCCCC1` was tested. Which INHIBITION did it give?
**A.** The INHIBITION was -19.9%.

**Q.** For `Cn1nc(C(=O)NCc2ccccc2C(F)(F)F)c2c1CCS(=O)(=O)C2`, which INHIBITION is on record?
**A.** The INHIBITION was 45.8%.

**Q.** With `Cc1cc(CN2CCC(N(C)Cc3noc(C4CC4)n3)C2)on1` (configuration not stated) as the molecule, how does the INHIBITION read?
**A.** Its INHIBITION is 19.5%.

**Q.** Which INHIBITION does the source give for `O=C1NCCN1CCNc1cc(-c2ccccc2)nc2ccnn12` here?
**A.** Its INHIBITION is -39.2%.

**Q.** For `Cc1ccc(NC2CCN(C(=O)CCc3ccsc3)CC2)nn1`, which INHIBITION is on record?
**A.** The INHIBITION was -59.4%.

**Q.** With `Cc1cc(C)c2cc(CNC3CCCCC3)c3nn(C)c(=O)n3c2c1` as the molecule, how does the INHIBITION read?
**A.** Its INHIBITION is 73.8%.

**Q.** Which INHIBITION does the source give for `Cc1cncc(C(=O)N2CCCC(O)(CN(C)C)CC2)c1` (configuration not stated) here?
**A.** Its INHIBITION is -5.78%.
